Laboratory results published in PubChem BioAssay AID2807 (Vanderbilt High Throughput Screening Facility, 2010).
Measured potencies and affinities stand elsewhere. Active and inactive are the calls of the source. How the calls were made is not given here.

Target: Metabotropic glutamate receptor 4 (Homo sapiens) (UniProt Q14833)
Experiment: PubChem AID 2807
Conditions: CHO hmGluR4/Gqi5 calcium mobilization, PAM potentiation; series mostly up to 30 µM

Sequence of Metabotropic glutamate receptor 4 (Homo sapiens) (Q14833 whole entry, looked up): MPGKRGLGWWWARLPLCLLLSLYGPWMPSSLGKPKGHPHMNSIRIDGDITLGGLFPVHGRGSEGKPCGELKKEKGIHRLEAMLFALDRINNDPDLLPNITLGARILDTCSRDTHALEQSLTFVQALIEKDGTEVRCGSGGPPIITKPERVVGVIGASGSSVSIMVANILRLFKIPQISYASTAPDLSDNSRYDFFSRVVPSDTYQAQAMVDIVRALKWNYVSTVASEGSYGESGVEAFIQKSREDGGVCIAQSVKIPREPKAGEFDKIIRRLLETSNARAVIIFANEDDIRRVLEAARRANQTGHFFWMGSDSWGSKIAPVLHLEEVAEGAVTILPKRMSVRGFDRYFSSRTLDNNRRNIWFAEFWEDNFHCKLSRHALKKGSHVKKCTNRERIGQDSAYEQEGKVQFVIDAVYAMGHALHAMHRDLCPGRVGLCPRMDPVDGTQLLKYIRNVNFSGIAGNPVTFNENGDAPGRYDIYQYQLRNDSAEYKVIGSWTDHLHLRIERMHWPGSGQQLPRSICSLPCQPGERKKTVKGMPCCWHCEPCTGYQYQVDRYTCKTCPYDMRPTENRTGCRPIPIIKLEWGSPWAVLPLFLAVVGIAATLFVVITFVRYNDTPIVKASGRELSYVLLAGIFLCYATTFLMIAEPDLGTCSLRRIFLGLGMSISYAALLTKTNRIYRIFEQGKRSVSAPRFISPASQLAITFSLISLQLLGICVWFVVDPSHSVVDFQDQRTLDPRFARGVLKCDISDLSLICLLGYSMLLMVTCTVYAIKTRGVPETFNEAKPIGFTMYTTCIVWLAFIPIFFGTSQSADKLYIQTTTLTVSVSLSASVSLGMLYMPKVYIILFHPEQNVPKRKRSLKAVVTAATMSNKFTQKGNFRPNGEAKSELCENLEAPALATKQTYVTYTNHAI

outcome, inactive:
O=C(Nc1ccc(Cl)c(Cl)c1)c1cnccn1
O=C(Nc1ccc(Cl)c(Cl)c1)c1cc2ccccc2o1
O=C(Nc1ccc(Cl)c(Cl)c1)C1CCCCC1
O=C(Nc1ccc(Cl)c(Cl)c1)c1ccccc1
Cn1cccc1C(=O)Nc1ccc(Cl)c(Cl)c1
O=C(Nc1ccc(Cl)c(Cl)c1)c1ccc(-c2ccccc2)o1
